# According to the supplement of paper PMC11001985:
# Compound: C#CCNC(=O)CCSSCCC(=O)NCCc1ccc(C=O)c(C=O)c1
# Test: lysine labeling ratio R10:1 (500 µM / 50 µM probe), SILAC-ABPP in living cells; higher = lower intrinsic lysine reactivity toward the probe, active = 2 or less
# Settings: HeLa; probe concentrations 500 vs 50 µM
# In short: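 In PBS at room temperature, living HeLa cells grown with SILAC light or heavy labels were treated with 50 µM or 500 µM of an alkyne-tagged, disulfide-linked lysine probe, with label swaps in both directions. Analysis was by LC-MS/MS on a TIMS-TOF Pro after click to biotin-azide, neutravidin capture and DTT release. For each lysine, R is the median across forward and reverse replicates of the filtered median high-probe/low-probe MS1 peptide ratio, capped at 20.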
# Sequence of UniProt Q15149 (Q15149 whole entry): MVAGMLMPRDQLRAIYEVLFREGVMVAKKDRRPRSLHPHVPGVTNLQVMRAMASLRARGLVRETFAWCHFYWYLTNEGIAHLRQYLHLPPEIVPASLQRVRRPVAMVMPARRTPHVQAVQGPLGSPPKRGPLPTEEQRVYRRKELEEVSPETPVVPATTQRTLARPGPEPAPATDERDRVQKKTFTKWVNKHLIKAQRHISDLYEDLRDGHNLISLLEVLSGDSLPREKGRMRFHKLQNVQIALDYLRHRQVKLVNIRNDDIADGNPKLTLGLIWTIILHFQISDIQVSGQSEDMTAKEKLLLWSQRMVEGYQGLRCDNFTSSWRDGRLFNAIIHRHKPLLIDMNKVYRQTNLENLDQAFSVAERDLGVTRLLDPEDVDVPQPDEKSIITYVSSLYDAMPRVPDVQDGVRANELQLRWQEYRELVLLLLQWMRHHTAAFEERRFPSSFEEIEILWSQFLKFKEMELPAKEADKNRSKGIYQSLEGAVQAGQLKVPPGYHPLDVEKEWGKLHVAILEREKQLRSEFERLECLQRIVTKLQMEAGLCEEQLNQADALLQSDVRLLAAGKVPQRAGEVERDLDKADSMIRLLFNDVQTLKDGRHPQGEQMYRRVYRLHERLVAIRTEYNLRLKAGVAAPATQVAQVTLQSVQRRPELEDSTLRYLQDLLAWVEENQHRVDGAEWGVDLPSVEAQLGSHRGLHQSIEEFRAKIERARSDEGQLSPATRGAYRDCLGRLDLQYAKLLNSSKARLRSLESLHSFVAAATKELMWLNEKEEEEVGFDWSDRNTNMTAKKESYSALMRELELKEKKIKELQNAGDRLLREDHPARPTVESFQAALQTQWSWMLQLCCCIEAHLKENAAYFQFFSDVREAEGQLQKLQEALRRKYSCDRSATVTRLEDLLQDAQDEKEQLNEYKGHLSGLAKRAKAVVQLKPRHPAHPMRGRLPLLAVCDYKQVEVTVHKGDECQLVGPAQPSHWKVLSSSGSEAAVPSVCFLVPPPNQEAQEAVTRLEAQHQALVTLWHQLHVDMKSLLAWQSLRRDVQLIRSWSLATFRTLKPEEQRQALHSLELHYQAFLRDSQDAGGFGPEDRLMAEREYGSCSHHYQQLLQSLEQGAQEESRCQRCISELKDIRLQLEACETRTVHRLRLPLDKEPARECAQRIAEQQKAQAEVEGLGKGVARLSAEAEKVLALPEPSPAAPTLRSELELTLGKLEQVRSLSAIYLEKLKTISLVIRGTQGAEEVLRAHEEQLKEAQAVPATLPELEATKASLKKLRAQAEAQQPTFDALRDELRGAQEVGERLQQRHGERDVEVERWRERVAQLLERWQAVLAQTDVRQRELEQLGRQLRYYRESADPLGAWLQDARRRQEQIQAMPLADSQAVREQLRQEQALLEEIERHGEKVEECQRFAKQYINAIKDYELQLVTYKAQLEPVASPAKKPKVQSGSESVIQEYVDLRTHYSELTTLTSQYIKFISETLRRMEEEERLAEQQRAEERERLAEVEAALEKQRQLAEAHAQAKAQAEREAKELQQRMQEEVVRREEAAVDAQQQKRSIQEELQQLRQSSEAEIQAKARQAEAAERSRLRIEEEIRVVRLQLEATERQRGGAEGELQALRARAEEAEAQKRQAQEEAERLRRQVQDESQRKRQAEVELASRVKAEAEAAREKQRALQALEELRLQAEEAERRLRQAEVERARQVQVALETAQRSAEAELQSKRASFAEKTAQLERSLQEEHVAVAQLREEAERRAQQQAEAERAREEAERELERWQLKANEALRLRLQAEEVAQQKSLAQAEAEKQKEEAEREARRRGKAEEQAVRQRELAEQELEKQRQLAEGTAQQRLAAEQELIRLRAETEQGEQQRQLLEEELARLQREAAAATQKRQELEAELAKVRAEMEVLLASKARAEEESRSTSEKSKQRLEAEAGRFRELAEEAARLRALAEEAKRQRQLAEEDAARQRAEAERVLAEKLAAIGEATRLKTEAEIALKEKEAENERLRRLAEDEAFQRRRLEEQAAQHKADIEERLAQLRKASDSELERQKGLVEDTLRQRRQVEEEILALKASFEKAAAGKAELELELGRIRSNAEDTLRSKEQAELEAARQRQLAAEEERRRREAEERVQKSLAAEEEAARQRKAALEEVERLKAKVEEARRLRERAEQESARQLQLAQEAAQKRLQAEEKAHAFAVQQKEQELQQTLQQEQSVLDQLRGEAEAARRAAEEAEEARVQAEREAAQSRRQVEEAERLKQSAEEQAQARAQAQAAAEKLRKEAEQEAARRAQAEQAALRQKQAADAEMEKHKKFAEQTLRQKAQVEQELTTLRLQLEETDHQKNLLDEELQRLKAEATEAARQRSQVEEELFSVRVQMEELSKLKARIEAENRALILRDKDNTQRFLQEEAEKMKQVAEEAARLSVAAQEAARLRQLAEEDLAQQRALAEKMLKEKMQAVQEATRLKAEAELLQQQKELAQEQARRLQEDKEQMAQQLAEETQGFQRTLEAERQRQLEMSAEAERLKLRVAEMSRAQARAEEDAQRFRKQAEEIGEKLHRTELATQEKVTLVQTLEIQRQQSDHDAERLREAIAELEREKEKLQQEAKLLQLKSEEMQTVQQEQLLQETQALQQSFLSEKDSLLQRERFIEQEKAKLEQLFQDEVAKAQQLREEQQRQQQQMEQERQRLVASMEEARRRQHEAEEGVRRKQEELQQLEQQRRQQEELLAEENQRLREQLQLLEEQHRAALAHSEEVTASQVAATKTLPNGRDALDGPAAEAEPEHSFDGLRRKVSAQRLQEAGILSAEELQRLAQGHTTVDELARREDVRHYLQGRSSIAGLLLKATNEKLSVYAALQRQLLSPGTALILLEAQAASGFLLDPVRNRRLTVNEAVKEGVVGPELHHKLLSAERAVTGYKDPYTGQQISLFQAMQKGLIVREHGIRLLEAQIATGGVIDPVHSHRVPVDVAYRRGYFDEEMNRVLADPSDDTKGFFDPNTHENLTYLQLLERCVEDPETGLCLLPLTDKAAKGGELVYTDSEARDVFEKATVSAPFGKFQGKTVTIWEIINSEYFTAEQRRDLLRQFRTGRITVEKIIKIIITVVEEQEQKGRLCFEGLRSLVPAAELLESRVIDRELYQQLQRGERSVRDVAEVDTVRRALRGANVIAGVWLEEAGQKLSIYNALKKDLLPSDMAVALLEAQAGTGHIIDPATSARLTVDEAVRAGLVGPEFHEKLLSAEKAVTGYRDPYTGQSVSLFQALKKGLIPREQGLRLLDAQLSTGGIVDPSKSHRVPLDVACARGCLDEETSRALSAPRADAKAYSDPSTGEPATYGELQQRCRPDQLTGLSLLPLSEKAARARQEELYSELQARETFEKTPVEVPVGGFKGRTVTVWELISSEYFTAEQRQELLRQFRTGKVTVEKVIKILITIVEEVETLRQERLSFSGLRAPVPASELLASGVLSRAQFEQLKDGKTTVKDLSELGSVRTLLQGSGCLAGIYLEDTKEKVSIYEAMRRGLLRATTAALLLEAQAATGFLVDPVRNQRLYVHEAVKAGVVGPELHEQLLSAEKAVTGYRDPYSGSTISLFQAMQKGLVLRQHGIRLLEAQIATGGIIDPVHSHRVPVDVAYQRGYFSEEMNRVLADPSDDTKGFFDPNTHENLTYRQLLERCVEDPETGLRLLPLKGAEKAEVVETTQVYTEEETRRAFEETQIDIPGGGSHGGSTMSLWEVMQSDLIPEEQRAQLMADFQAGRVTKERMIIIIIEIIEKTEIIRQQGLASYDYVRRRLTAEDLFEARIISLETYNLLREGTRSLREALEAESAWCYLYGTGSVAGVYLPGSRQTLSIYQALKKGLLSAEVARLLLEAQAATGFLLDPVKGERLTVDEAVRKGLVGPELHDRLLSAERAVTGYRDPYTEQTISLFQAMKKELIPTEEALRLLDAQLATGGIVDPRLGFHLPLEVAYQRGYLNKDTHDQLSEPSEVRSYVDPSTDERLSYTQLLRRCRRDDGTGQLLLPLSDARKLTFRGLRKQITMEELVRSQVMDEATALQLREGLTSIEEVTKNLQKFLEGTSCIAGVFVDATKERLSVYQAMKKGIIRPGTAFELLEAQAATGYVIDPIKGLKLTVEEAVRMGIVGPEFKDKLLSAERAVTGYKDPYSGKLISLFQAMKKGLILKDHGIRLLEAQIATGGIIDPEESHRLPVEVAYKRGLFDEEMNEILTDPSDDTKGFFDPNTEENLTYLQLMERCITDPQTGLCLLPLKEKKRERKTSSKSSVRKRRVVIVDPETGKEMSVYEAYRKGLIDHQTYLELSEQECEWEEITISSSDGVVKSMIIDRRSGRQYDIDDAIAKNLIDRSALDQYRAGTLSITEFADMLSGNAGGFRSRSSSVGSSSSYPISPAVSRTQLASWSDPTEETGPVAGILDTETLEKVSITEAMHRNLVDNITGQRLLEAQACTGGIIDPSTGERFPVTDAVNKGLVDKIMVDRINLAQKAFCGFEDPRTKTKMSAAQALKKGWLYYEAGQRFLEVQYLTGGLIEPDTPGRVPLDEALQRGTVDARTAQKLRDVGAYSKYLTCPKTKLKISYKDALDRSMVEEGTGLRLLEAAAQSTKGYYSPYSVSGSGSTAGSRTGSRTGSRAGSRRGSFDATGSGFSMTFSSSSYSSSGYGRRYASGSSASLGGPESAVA
# Sequence of UniProt P32970 (P32970 whole entry): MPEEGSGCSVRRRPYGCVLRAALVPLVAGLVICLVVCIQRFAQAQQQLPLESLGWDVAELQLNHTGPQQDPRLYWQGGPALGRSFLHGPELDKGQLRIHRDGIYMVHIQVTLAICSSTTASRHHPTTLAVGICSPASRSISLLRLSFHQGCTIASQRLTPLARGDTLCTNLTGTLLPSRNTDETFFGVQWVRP
# Sequence of UniProt P15328 (P15328 whole entry, looked up): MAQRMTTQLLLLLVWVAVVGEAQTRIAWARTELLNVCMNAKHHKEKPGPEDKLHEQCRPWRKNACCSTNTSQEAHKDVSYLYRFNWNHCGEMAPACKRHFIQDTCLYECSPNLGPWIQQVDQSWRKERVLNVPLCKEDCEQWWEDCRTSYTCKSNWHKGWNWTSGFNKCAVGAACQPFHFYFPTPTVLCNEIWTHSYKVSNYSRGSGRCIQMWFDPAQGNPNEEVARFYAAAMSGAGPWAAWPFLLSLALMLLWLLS
row,Target,lysine labeling ratio R10:1
1,H2AFY (lysine site: K18) (UniProt O75367),3.07 (inactive)
2,F11R (lysine site: K97) (UniProt Q9Y624),18.5 (inactive)
3,CACNA2D1 (lysine site: K1048) (UniProt P54289),6.59 (inactive)
4,TF (lysine site: K135) (UniProt P02787),1.26 (active)
5,LAMB1 (lysine site: K1370) (UniProt P07942),1.61 (active)
6,UniProt P62899 (lysine site: K70),12.9 (inactive)
7,GPC1 (lysine site: K363) (UniProt P35052),7.78 (inactive)
8,ITGA2 (lysine site: K1038) (UniProt P17301),2.81 (inactive)
9,UniProt P60709 (lysine site: K18),4.98 (inactive)
10,UniProt Q9UHI8 (lysine site: K655),2.17 (inactive)
11,HSPD1 (lysine site: K523) (UniProt P10809),5.04 (inactive)
12,FLNA (lysine site: K2133) (UniProt P21333),2.27 (inactive)
13,FLNA (lysine site: K92) (UniProt P21333),5.97 (inactive)
14,UniProt P61978 (lysine site: K34),3.82 (inactive)
15,HMOX1 (lysine site: K39) (UniProt P09601),1.45 (active)
16,EIF3I (lysine site: K2) (UniProt Q13347),2.67 (inactive)
17,UniProt P20591 (lysine site: K505),2.52 (inactive)
18,UniProt Q15149 (lysine site: K2846),3.06 (inactive)
19,UniProt P05106 (lysine site: K98),1.59 (active)
20,TLN1 (lysine site: K138) (UniProt Q9Y490),1.21 (active)

row,Target,lysine labeling ratio R10:1
1,CD70 (lysine site: K93) (UniProt P32970),3.66 (inactive)
2,DSTN (lysine site: K132) (UniProt P60981),1.32 (active)
3,CACYBP (lysine site: K19) (UniProt Q9HB71),7.06 (inactive)
4,LRP1 (lysine site: K2653) (UniProt Q07954),1.54 (active)
5,UniProt Q16363 (lysine site: K1330),2.83 (inactive)
6,MYH9 (lysine site: K1775) (UniProt P35579),3.47 (inactive)
7,HINT1 (lysine site: K30) (UniProt P49773),1.48 (active)
8,SEMA3C (lysine site: K724) (UniProt Q99985),4.97 (inactive)
9,TKT (lysine site: K352) (UniProt P29401),6 (inactive)
10,SPTAN1 (lysine site: K2187) (UniProt Q13813),5.14 (inactive)
11,UniProt Q9NYU2 (lysine site: K362),3.31 (inactive)
12,TXNRD1 (lysine site: K405) (UniProt Q16881),5.51 (inactive)
13,SRI (lysine site: K146) (UniProt P30626),4.33 (inactive)
14,UniProt P68366 (lysine site: K112),2.82 (inactive)
15,FRAS1 (lysine site: K549) (UniProt Q86XX4),4.59 (inactive)
16,UniProt Q15149 (lysine site: K1725),1.57 (active)
17,PCMT1 (lysine site: K125) (UniProt P22061),1.38 (active)
18,UniProt P55285 (lysine site: K365),0.61 (active)
19,FOLR1 (lysine site: K136) (UniProt P15328),7.36 (inactive)
20,HNRNPA1 (lysine site: K113) (UniProt P09651),4.81 (inactive)
